Laboratory results from the supplement of paper PMC10849652.
The full data set covers some 8,800 targets. This sample favours those with a hit. About 0.5% of all pairs of compound and target were hits.

Columns and labels:
Test in all cases: log2 fold change, soluble protein after heating vs DMSO (PISA); higher = thermal stabilisation; K562 lysate, 10 uM; active = over 0.2 and 3.5 SD of the protein, either way, in both replicates (recomputed)
erlotinib = compound: C#Cc1cccc(Nc2ncnc3cc(OCCOC)c(OCCOC)cc23)c1 [erlotinib]
How it was run: (§1)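 Following dounce homogenisation of K562 pellets in PBS pH 7.4 with 1 mM MgCl2, crude extract at 1 mg/mL protein was incubated for 30 min with 10 μM compound. Aliquots were then heated for 3 min over 48°C-58°C and pooled, NP-40 was added to 0.5% at 4°C, and soluble protein was recovered as the supernatant at 21,000xg for 90 min. Channel-sum-equalised TMTpro 16plex LC-MS/MS quantified this protein. Each value, from duplicates, is a log-two fold change in thermal stability relative to solvent controls.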

[1] = compound: C/C(=N\NC(=O)C1=CC(=CC=C1)S(=O)(=O)N2CCOCC2)/C3=C(C=CC(=C3)Cl)O
How it was run: as §1

[2] = compound: C1=CC(=CC=C1C2=NC3=C(N2)C=C(C=C3)C(=O)N)OC4=CC=C(C=C4)Cl
How it was run: as §1

[3] = compound: C1=CC2=C(C=CC(=C2)/C=C\3/C(=O)NC(=NCC4=CC=CS4)S3)N=C1
How it was run: as §1

[4] = compound: C1=CC2=NC=CN=C2C=C1/C=C/3\C(=O)NC(=O)S3
How it was run: as §1

[5] = compound: C1=CC=C(C=C1)C2=NC(=C(N2)C3=CC=NC=C3)C4=CC(=C(C=C4)Cl)O
How it was run: as §1

[6] = compound: C1=CC=C2C(=C1)C3=NNC4=CC=CC(=C43)C2=O
How it was run: as §1

[7] = compound: C1CCN(C1)C(=O)NC2=CC=CC(=C2)NC3=NC=C(C(=N3)NCCC4=CN=CN4)Br
How it was run: as §1

[8] = compound: C1CN(CCC1(CC2=CC=C(C=C2)Cl)N)C3=NC=NC4=C3C=CN4
How it was run: as §1

IRAK-1-4 Inhibitor I = compound: C1COCCN1CCN2C3=CC=CC=C3N=C2NC(=O)C4=CC(=CC=C4)[N+](=O)[O-] [IRAK-1-4 Inhibitor I]
How it was run: as §1

Measured: log2 fold change

STAU1 (UniProt O95793)
inactive: erlotinib 0.02 | [1] -0.001 | [2] -0.032 | [3] 0.002 | [4] -0.016 | [5] -0.08 | [6] -0.007 | [7] -0.018 | [8] -0.003 | IRAK-1-4 Inhibitor I 0.055

SPATA5 (UniProt Q8NB90)
inactive: erlotinib 0.04 | [1] 0.025 | [2] -0.006 | [3] 0.025 | [4] -0.042 | [5] 0.042 | [6] 0.015 | [7] 0.017 | [8] 0.017 | IRAK-1-4 Inhibitor I 0.016

SRM (UniProt P19623)
inactive: erlotinib -0.006 | [1] 0.039 | [2] 0.017 | [3] -0.001 | [4] 0.014 | [5] 0.004 | [6] -0.003 | [7] 0.017 | [8] 0.027 | IRAK-1-4 Inhibitor I 0.007

TANGO6 (UniProt Q9C0B7)
inactive: erlotinib 0.045 | [1] -0.04 | [2] 0.012 | [3] -0.011 | [4] 0.009 | [5] -0.049 | [6] -0.048 | [7] 0.007 | [8] 0.023 | IRAK-1-4 Inhibitor I 0.048

SSBP3 (UniProt Q9BWW4)
inactive: erlotinib 0.038 | [1] -0.09 | [2] 0.004 | [3] 0.026 | [4] 0.129 | [5] -0.048 | [6] 0.018 | [7] -0.054 | [8] 0.013 | IRAK-1-4 Inhibitor I 0.041

SPATA5L1 (UniProt Q9BVQ7)
inactive: erlotinib 0.09 | [1] -0.053 | [2] -0.017 | [3] 0.044 | [4] 0.004 | [5] 0.069 | [6] 0.01 | [7] 0.027 | [8] 0.032 | IRAK-1-4 Inhibitor I 0.015

STK36 (UniProt Q9NRP7)
inactive: erlotinib 0.114 | [1] -0.06 | [2] 0.251 | [3] -0.199 | [4] -0.169 | [5] -0.075 | [6] -0.241 | [7] -0.049 | [8] 0.185 | IRAK-1-4 Inhibitor I 0.205

SLC25A44 (UniProt Q96H78)
inactive: erlotinib 0.117 | [1] -0.275 | [2] 0.055 | [3] -0.018 | [4] 0.025 | [5] -0.064 | [6] 0.145 | [7] -0.039 | [8] 0.037 | IRAK-1-4 Inhibitor I -0.053

SMAP2 (UniProt Q8WU79)
inactive: erlotinib -0.009 | [1] -0.018 | [2] 0.073 | [3] 0 | [4] 0.023 | [5] -0.2 | [6] 0.015 | [7] 0.037 | [8] 0.023 | IRAK-1-4 Inhibitor I 0.044

SNW1 (UniProt Q13573)
UniProt Q13573, sequence (Q13573 whole entry, looked up): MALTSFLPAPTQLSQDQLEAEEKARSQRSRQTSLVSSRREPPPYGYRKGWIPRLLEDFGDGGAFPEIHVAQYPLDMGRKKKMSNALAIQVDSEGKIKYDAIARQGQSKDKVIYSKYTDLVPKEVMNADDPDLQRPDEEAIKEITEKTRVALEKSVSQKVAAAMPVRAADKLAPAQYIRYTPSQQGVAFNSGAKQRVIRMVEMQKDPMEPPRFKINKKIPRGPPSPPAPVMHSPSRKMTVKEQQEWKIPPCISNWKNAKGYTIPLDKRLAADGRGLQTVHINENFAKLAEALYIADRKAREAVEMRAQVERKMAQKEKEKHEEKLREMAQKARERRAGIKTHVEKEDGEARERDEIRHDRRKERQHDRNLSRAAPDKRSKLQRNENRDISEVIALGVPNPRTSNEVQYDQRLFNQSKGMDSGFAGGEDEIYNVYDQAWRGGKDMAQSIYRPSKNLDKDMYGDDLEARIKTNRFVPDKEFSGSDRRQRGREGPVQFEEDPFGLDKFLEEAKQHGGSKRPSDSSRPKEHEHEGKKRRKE
inactive: erlotinib -0.038 | [1] -0.017 | [2] 0.026 | [3] -0.018 | [4] -0.033 | [5] -0.006 | [6] -0.004 | [7] 0.022 | [8] -0.021 | IRAK-1-4 Inhibitor I 0

STARD3 isoform 3 (UniProt Q14849)
UniProt Q14849, sequence (Q14849 whole entry, looked up): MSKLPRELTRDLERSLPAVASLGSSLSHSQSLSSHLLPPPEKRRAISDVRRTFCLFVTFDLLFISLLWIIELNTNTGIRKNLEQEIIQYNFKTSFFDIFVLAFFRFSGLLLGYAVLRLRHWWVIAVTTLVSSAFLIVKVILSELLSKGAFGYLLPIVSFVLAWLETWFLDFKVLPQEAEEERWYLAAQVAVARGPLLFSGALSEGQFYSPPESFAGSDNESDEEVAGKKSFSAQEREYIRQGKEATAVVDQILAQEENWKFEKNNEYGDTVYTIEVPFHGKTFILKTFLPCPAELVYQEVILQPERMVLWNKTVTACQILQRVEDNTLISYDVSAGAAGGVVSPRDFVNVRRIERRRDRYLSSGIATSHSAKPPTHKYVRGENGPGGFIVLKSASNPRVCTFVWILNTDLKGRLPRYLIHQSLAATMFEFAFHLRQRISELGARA
inactive: erlotinib -0.014 | [1] 0.104 | [2] -0.022 | [3] -0.085 | [4] -0.078 | [5] -0.003 | [6] 0.107 | [7] -0.085 | [8] 0.133 | IRAK-1-4 Inhibitor I 0.047

STAR (UniProt P49675)
UniProt P49675, sequence (P49675 whole entry, looked up): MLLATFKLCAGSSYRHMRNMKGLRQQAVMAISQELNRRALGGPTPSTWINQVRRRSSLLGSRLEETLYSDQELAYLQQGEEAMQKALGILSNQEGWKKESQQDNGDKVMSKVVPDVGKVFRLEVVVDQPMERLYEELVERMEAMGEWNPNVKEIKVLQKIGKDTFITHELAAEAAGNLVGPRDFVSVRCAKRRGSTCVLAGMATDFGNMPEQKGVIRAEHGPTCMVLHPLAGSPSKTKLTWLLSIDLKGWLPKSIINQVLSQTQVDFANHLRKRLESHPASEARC
inactive: erlotinib 0.207 | [1] 0.01 | [2] -0.192 | [3] -0.029 | [5] 0.042 | [6] -0.058 | [7] -0.125 | [8] -0.035 | IRAK-1-4 Inhibitor I -0.031

STK38L (UniProt Q9Y2H1)
inactive: erlotinib -0.001 | [2] -0.163 | [5] 0.113 | [7] -0.027 | [8] 0.11 | IRAK-1-4 Inhibitor I 0.011

SLC39A13 (UniProt Q96H72)
UniProt Q96H72, sequence (Q96H72 whole entry, looked up): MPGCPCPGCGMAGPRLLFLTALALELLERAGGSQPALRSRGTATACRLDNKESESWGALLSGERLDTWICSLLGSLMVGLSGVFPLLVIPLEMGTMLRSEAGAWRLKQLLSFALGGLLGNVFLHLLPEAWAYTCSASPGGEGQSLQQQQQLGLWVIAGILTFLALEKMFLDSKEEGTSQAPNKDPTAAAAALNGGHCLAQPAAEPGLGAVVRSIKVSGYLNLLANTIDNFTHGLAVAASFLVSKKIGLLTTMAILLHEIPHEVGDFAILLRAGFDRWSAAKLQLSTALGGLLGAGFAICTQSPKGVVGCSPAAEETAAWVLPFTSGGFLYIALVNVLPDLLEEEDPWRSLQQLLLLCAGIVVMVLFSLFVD
inactive: erlotinib 0.344 | [2] 0.063 | [5] -0.252 | IRAK-1-4 Inhibitor I -0.025

SMPD2 (UniProt O60906)
inactive: [2] -0.551 | [5] -0.112 | [7] -0.024 | [8] 0.022 | IRAK-1-4 Inhibitor I 0.065
active: erlotinib -1.38

STK26 isoform 3 (UniProt Q9P289)
inactive: [7] 0.272 | [8] -0.045

SURF2 (UniProt Q15527)
inactive: [1] 0.087 | [3] -0.019 | [4] 0.02 | [5] -0.004 | [6] 0.022 | [7] 0.051 | [8] 0.074 | IRAK-1-4 Inhibitor I 0.035

SNRPD2 (UniProt K7EJB5)
inactive: erlotinib -0.076 | [1] 0 | [2] -0.036 | [3] -0.106 | [5] -0.12 | [6] 0.055 | [7] 0.088 | [8] 0.037 | IRAK-1-4 Inhibitor I -0.03

SMC4 (UniProt C9JJ64)
inactive: [4] -0.013

SLC41A1 (UniProt Q8IVJ1)
UniProt Q8IVJ1, sequence (Q8IVJ1 whole entry, looked up): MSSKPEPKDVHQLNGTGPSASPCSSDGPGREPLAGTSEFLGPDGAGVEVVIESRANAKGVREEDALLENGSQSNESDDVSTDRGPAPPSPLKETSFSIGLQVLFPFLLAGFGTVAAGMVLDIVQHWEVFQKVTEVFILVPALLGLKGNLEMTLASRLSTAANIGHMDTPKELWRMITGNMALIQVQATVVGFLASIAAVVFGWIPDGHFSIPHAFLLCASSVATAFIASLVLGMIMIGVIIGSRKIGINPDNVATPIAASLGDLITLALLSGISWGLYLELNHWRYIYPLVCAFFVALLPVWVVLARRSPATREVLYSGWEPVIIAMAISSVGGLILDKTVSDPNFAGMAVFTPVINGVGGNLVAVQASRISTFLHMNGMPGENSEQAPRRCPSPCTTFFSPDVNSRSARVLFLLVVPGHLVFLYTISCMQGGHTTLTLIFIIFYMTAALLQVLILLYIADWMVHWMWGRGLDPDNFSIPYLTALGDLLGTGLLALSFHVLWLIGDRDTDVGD
inactive: erlotinib 0.176 | [2] -0.042 | [5] 0.018 | [7] 0.024 | [8] -0.014 | IRAK-1-4 Inhibitor I -0.008

TAF1B (UniProt Q53T94)
UniProt Q53T94, sequence (Q53T94 whole entry, looked up): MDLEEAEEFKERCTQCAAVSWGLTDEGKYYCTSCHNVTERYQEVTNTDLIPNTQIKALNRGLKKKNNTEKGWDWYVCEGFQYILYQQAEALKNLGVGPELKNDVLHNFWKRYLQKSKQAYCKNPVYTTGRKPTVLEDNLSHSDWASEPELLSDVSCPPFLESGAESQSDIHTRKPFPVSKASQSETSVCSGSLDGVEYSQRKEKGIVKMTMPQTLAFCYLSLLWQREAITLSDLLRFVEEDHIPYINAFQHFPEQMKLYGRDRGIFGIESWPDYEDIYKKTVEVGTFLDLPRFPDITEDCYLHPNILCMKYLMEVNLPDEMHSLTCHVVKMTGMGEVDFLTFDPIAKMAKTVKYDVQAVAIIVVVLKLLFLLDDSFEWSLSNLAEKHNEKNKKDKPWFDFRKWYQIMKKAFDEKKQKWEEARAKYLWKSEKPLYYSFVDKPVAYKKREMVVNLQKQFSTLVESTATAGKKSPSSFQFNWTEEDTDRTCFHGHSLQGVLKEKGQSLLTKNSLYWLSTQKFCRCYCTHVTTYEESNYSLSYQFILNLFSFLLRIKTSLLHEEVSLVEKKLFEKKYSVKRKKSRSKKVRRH
inactive: [1] -0.283 | [3] -0.123 | [4] -0.001 | [5] 0.024 | [6] 0.013 | [7] 0.345 | [8] 0.123 | IRAK-1-4 Inhibitor I -0.061

STAU1 isoform 3 (UniProt O95793)
inactive: erlotinib -0.006 | [2] -0.016 | [4] -0.103

SMIM1 (UniProt B2RUZ4)
UniProt B2RUZ4, sequence (B2RUZ4 whole entry, looked up): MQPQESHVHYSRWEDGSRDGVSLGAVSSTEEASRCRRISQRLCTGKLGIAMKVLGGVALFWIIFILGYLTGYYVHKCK
inactive: erlotinib 0.172 | [2] -0.145 | [4] -0.114 | [5] 0.063 | [7] 0.086 | [8] -0.016 | IRAK-1-4 Inhibitor I -0.214

SHB (UniProt Q15464)
inactive: erlotinib 0.003 | [2] 0.033 | [5] -0.014 | IRAK-1-4 Inhibitor I -0.067

SRC isoform 2 (UniProt P12931)
inactive: erlotinib -0.073 | [2] 0.028 | [4] 0.102 | [5] -0.063 | [7] -0.018 | [8] -0.069 | IRAK-1-4 Inhibitor I 0.034

SNAP23 isoform 2 (UniProt O00161)
inactive: erlotinib 0.042 | [1] -0.019 | [2] 0.27 | [3] -0.006 | [5] -0.071 | [6] -0.117 | [7] 0.104 | [8] -0.08 | IRAK-1-4 Inhibitor I 0.057

SMARCA4 isoform 4 (UniProt P51532)
inactive: erlotinib 0.052 | [2] 0.178 | [5] 0.127 | [7] 0.112 | [8] -0.076 | IRAK-1-4 Inhibitor I -0.101

SLC40A1 (UniProt Q9NP59)
UniProt Q9NP59, sequence (Q9NP59 whole entry, looked up): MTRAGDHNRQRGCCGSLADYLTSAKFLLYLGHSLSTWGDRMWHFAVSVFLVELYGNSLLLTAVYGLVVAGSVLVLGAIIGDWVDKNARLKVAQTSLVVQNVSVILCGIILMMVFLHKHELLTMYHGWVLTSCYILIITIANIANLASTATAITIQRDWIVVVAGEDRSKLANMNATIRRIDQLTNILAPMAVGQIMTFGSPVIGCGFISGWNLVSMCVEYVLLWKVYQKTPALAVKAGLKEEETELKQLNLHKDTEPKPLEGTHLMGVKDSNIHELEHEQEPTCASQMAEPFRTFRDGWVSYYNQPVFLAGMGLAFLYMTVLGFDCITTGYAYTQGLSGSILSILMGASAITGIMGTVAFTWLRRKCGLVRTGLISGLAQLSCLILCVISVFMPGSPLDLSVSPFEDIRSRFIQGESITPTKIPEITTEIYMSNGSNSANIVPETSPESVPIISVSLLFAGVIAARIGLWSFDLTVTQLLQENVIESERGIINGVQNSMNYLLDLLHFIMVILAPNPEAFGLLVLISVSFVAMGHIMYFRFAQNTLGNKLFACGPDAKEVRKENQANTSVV
inactive: erlotinib 0.188 | [1] -0.035 | [2] 0.233 | [3] 0.042 | [5] -0.052 | [6] -0.122 | [7] -0.015 | [8] 0.05 | IRAK-1-4 Inhibitor I 0.048

STK17B (UniProt O94768)
inactive: erlotinib -0.041 | [2] -0.341 | [5] -0.022 | IRAK-1-4 Inhibitor I -0.065

TAF11 (UniProt Q15544)
inactive: [1] 0.174 | [3] -0.144 | [5] -0.04 | [6] 0.124 | [7] -0.242 | [8] 0.071 | IRAK-1-4 Inhibitor I 0.051

TARDBP (UniProt K7EN94)
inactive: [1] 0.293 | [3] -0.12 | [6] -0.12 | [7] 0.001 | [8] -0.19

SKP2 (UniProt Q13309)
UniProt Q13309, sequence (Q13309 whole entry, looked up): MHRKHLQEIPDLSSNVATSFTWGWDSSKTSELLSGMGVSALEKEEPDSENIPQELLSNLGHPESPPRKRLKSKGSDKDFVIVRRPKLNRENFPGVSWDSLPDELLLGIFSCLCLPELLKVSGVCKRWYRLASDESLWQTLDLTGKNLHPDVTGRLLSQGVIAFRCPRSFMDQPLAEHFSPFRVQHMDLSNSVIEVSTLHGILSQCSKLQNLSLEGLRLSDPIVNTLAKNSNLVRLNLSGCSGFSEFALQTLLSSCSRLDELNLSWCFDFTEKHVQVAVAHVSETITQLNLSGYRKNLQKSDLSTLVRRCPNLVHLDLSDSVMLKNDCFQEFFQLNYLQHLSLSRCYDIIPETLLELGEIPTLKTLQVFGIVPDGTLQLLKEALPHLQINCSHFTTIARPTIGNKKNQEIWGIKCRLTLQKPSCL
inactive: erlotinib 0.06 | [1] -0.053 | [2] -0.063 | [3] 0.027 | [5] -0.023 | [6] -0.029 | [7] -0.027 | [8] 0.044 | IRAK-1-4 Inhibitor I -0.002

SLC12A6 isoform 2 (UniProt Q9UHW9)
inactive: erlotinib 0.013 | [2] 0 | [5] -0.019 | [7] -0.139 | [8] -0.049 | IRAK-1-4 Inhibitor I 0.089

SZT2 (UniProt Q5T011)
inactive: erlotinib 0.043 | [2] -0.089 | [4] 0.134 | [5] -0.013 | [7] -0.004 | [8] 0.016 | IRAK-1-4 Inhibitor I 0.014

SIN3B (UniProt O75182)
UniProt O75182, sequence (O75182 whole entry, looked up): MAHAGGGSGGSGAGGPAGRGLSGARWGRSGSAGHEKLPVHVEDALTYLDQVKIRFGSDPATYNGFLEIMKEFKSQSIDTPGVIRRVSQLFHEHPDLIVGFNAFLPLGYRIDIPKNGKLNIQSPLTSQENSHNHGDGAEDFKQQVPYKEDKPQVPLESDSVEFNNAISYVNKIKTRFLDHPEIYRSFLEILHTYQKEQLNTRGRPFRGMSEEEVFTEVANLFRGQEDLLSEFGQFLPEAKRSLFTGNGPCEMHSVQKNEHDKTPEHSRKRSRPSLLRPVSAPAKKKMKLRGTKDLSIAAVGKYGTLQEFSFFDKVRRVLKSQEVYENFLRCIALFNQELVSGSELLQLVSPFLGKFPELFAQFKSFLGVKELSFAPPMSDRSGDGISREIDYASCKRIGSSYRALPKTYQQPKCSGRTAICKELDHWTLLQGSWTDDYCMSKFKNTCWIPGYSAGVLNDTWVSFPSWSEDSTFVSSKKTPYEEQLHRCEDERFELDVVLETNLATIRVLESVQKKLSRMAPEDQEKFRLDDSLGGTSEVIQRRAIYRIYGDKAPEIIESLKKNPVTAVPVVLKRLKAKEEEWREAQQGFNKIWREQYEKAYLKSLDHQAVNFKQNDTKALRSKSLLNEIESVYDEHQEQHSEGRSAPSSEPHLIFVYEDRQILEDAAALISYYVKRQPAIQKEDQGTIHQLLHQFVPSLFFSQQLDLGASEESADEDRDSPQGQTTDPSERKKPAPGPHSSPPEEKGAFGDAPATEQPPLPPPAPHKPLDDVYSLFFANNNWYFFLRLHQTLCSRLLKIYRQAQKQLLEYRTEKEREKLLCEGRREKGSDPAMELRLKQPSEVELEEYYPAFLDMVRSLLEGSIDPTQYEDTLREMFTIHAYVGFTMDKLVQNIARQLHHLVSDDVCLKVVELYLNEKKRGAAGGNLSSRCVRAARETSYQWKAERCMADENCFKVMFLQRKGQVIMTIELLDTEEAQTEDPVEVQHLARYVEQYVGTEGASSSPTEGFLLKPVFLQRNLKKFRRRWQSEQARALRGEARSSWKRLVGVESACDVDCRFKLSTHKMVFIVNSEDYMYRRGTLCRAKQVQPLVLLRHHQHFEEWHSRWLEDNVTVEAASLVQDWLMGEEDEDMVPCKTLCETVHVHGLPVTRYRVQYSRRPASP
inactive: [1] -0.167 | [3] -0.018 | [6] 0.046 | [7] -0.071 | [8] 0.132
